# The list is not random: actives were taken first. Their share in the collection is about 3.1%.
# SKOV3 invasion: Primary qHTS assay for Inhibitors of ovarian cancer metastasis using an organotypic tumor microenvironment (TME) model. SKOV3ip1-GFP adhesion/invasion on 3D omental model, fluorescence. Potency, µM (doses to about 45.8 µM), without a hit: at the top dose activity change, negative = inhibition, usual class: inhibitors. 46,000 tested, 0.1% active;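 also: plate controls were DMSO wells for no effect and tomatine positive control wells for full effect; nearly all actives have a fitted effect of over 65% in size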
#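 Adhesion/invasion was scored as fixed GFP-labeled SKOV3ip1 cell counts (488/509 nm), normalized to DMSO and tomatine controls. Cancer cells in serum-free medium, with four compound doses (0.36-46 umol/L), sat 2 hr at RT then 16 hr at 37 C on a 48 hr fibroblast/mesothelial/ECM culture.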
# p53null 39C kill: qHTS Screen for Compounds that Selectively Target Cancer Cells with p53 Mutations: Cytotoxicity of p53 Null Cells at the Nonpermissive Temperature | H1299 p53-null (neo) cells, 39C, ATPlite viability, 24 h | Potency, µM (series often up to 46.1 µM), inactives show at the top dose activity, negative = cell killing, hits mostly cytotoxic | 55,000 tested, 0.97% active | AID 904, 2007;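 also: 0% = DMSO only and -100% = full killing by 100 µM tamoxifen; nearly all actives have a fitted effect of over 50% in size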
#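 Temperature-shift cytotoxicity format: compound titrations on p53-null or A138V-expressing H1299 cells held 24 hr at 39C, cell ATP then measured, AC50 from Hill model.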
# S16 viability: Cell viability qHTS assay in S16 Pmp22-F2sN cells | S16 Pmp22-F2sN Schwann cells viability, CellTiter-Glo, 24 h | Potency, µM (series often up to 57.5 µM), for the others: at the highest dose activity change, negative = cytotoxicity, usual class: cytotoxic | 43,000 tested, 0.48% active | AID 1508642, 2021; also: nearly all actives have a fitted effect of over 65% in size
#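 S16 Schwann cells carrying the Pmp22-F2sN reporter, seeded in 1536-well format, were exposed to library compounds for 24 h at 37C. Viability was read as CellTiter-Glo luminescence after 15 min at room temperature.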
# pS6 MEF inh: Acumen qHTS Assay for Inhibitors of the mTORC1 Signaling Pathway in MEF (Tsc2-/-, p53-/-) Cells: Sytravon; Tsc2-/- p53-/- MEF, phospho-rpS6 immunofluorescence/PI, 24 h; 44,000 tested, 0.78% active; Potency, µM (titrated, usually from 38.3 µM), for the others: at the top dose activity change, negative = inhibition, usual class: inhibitors; AID 493208, 2011;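 also: plate controls were DMSO for no effect and rapamycin for full effect; nearly all actives have a fitted effect of over 50% in size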
#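 Compounds act on Tsc2-/-, p53-/- fibroblasts carrying an empty vector for 24 h before fixation and dual staining for phospho-S6 and DNA (propidium iodide). Values are percentages of cells above a rapamycin-defined pS6/PI threshold.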
# p53null 32C kill: qHTS Screen for Compounds that Selectively Target Cancer Cells with p53 Mutations: Cytotoxicity of p53 Null Cells at the Permissive Temperature; H1299-neo p53 null cells, ATP luminescence, 24 h, 32C; Potency, µM (top dose mostly 46.1 µM), for inactives: at the top dose activity change, negative = cytotoxicity, most hits filed as cytotoxic; 55,000 tested, 0.62% active; AID 903, 2007;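 also: 0% = DMSO only and -100% = full killing by 100 µM tamoxifen; nearly all actives have a fitted effect of over 55% in size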
#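 H1299-neo, 600 cells/well; overnight 37C; cpd up to 46 uM, 24 h at 32C; ATPlite luminescence after 20 min RT; normalized to DMSO (0%) and tamoxifen 100 uM (100% kill); Hill-fit AC50.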
# PMP22 txn: Cell-based coincidence reporter assay to measure PMP22 gene transcription in S16 Pmp22-F2sN cells - Primary screen; S16 Pmp22-F2sN Schwann cells (luciferase reporters placed in the Pmp22 gene), FLuc/NLuc coincidence luminescence, 24 h; Potency, µM (top dose mostly 57.5 µM), without a hit: at the highest dose activity change, negative = inhibition, actives largely listed as inhibitors; 43,000 tested, 2% active; AID 1508649, 2021; active = clear falling dose curves in both reporters; inconclusive = both reporters move, but less clearly or upward; inactive = either reporter flat; the % is the NLuc reporter signal
#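 S16 Schwann cells carrying FLuc/NLuc coincidence reporter in the Pmp22 3' UTR treated with compound 24 h at 37C; FLuc then NLuc luminescence read sequentially by dual-luciferase reagents.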
# * hit, by the source's call; i = inactive; ? = inconclusive; nt = not tested or not shown. Unless noted, calls follow the shape of the dose curve; as a rule, active = well fitted curve in the direction sought with a large enough effect; inconclusive = small, poorly fitted or top-dose-only effect, or another doubt; inactive = no such curve, though single readings can be large; an effect the other way counts as inactive or inconclusive. Unless noted, % is scaled to controls: 0 for no effect and ±100 for the full control effect; potency is read from the fitted curve at half-maximal effect.
SMILES,SKOV3 invasion,p53null 39C kill,S16 viability,pS6 MEF inh,p53null 32C kill,PMP22 txn
COc1ccc(Cl)cc1NS(=O)(=O)c1cc(Br)cc2c1N(C(=O)C1CC1)CC2,i,0%,3%,-12%,0%,-44%
Cc1ccccc1CCNC(=O)c1cc2ccccn2n1,5%,10µM*,nt,0%,?,nt
CCOc1ccc(NC(=O)CSc2oc(-c3ccc(C)cc3)nc2S(=O)(=O)c2ccc(C)cc2)cc1,-1%,13µM*,22µM*,0%,13µM*,?
COc1ccc(CCNC(=O)C(C)n2nc(C)c3sc4ccccc4c3c2=O)c(OC)c1 (stereo unspecified),i,?,0%,2.9µM*,-21%,-10%
CC(=O)c1ccc(NC(=O)c2nc3ccccc3nc2N2CCCCC2)cc1,22%,0%,?,-13%,2%,-18%
CC#CCn1c(N2CCC[C@@H](N)C2)nc2c1c(=O)n(Cc1nc(C)c3ccccc3n1)c(=O)n2C,-23%,nt,nt,nt,nt,nt
CCc1cccc(NS(=O)(=O)c2ccc3c(c2)CC(C)N3C(=O)C2CC2)c1 (stereo unspecified),9%,-3%,?,-7%,42%,?
C[C@@H]1CN(Cc2ccc(F)cc2)[C@@H](C)CN1C(=O)c1cc2c(C(=O)C(=O)N(C)C)cn(C)c2cc1Cl,5%,nt,nt,nt,nt,nt
CC(C)COc1ccc(C(=O)Nc2onc3c2CCCC3)cc1,-5%,13µM*,?,-6%,?,6%
c1ccc(-c2nc(-c3ccccn3)no2)cc1,nt,7.9µM*,nt,nt,5.6µM*,nt
Cc1ccccc1CCNC(=O)c1ccc2c(c1)nc1n2CCC(C)C1 (stereo unspecified),i,?,22%,4%,10µM*,?
CCOC(=O)c1c(NC(=O)c2ccc(S(=O)(=O)N(C)C)cc2)sc2c1CCN(C)C2,?,-6%,-7%,?,-1%,?
COCc1oc2ccc(NS(=O)(=O)c3ccc(C)cc3)cc2c1C(=O)OC,-7%,10%,-26%,?,15%,7.1µM*
CC(C)Oc1cccc(C2CC(=O)Nc3cc4c(cc32)OCO4)c1 (stereo unspecified),-2%,?,?,6.6µM*,22%,4.3µM*
COc1ccc(CCNC(=O)CCCn2nc(C)c3sc4ccccc4c3c2=O)cc1OC,-1%,?,-10%,18µM*,?,-32%
COc1ccc(-n2c(/C=C/c3cc(OC)c(OC)cc3OC)nc3cc4ccccc4cc3c2=O)cc1Cl,-23%,23%,6%,?,-6%,39%
CC(=O)O[C@H]1C[C@@H]2CC[C@H]3[C@H]4C[C@H]([N+]5(C)CCCCC5)[C@@H](OC(C)=O)[C@@]4(C)CC[C@@H]3[C@@]2(C)C[C@H]1N1CCCCC1,-6%,nt,nt,nt,nt,nt
Cc1ccc2nc(/C(C#N)=C/c3ccc(-c4cccc(Cl)c4)o3)[nH]c2c1,9%,?,1%,-6%,-20%,?
Cc1ccccc1N1CC(c2nc3ccccc3n2CCC2CCCCC2)CC1=O (stereo unspecified),?,-3%,-16%,1%,-9%,?
COc1ccc(NCc2cc3cc4c(cc3n(CC(=O)Nc3cccc(F)c3)c2=O)OCO4)cc1,i,14%,5%,1%,19%,?
COc1cc(NC(=O)CSc2nc(-c3ccc(C(C)C)cc3)no2)cc(OC)c1,-5%,-20%,-1%,-14%,-30%,9.1µM*
COc1cccc2sc(NC(=O)c3ccc4c(c3)OCCO4)nc12,i,7.9µM*,3%,10%,7.9µM*,?
COc1cc(C(=O)n2nc(C)c(Sc3ccc(Cl)cc3)c2C)cc(OC)c1OC,i,?,13%,10µM*,7%,-4%
COc1ccc(OC(=O)c2cc(-c3ccc4c(c3)OCCO4)on2)cc1,-10%,?,1%,-10%,13µM*,-16%
CCCC(=O)OC1=CN(Cc2ccccc2)S(=O)(=O)c2ccccc21,1%,1%,3%,16µM*,-3%,-11%
SMILES,SKOV3 invasion,p53null 39C kill,S16 viability,pS6 MEF inh,p53null 32C kill,PMP22 txn
Cc1ccc(-c2cc(C(=O)NC(C)c3ccccc3)c3ccccc3n2)cc1C (stereo unspecified),4%,16%,-2%,15%,-13%,10%
O=C(CCS(=O)(=O)c1ccccc1)N(Cc1cccnc1)c1nc2ccc(F)cc2s1,?,32%,4.5µM*,?,?,11µM*
CC(C=CC(=O)NO)=C[C@@H](C)C(=O)c1ccc(N(C)C)cc1,0%,nt,nt,nt,nt,nt
COc1ccc(-n2ncc3c(NC(C)(C)CO)ncnc32)cc1,i,?,9%,6%,13µM*,15%
CCn1c(=O)c(C(=O)Nc2ccc(C(C)=O)cc2)nc2ccccc21,i,10µM*,-6%,-1%,10µM*,4%
Cc1ccc(OC(=O)c2cc(-c3ccc4c(c3)OCCO4)on2)cc1C,i,25µM*,?,-1%,?,5%
CCOC(=O)c1ccc(NC(=O)c2nn(C)c3c2COc2ccccc2-3)cc1,0%,-2%,-5%,1%,6%,-6%
Cc1ccc(NC(=O)CSc2ncc3c(n2)-c2ccc(Cl)cc2N(C)S3(=O)=O)cc1F,6%,-3%,10%,-8%,1%,?
COc1cc(O)c2c(c1)C1OC1C[C@H](O)[C@H](O)C(=O)C=CC[C@H](C)OC2=O (stereo partly specified),-27%,nt,nt,nt,nt,nt
Oc1ccc(NCc2ccccc2OCc2ccccc2)cc1,5%,?,20µM*,?,-17%,7.3µM*
CC(Nc1oc(-c2ccc(COc3ccccc3)o2)nc1C#N)c1ccccc1 (stereo unspecified),?,?,-8%,15µM*,-9%,?
O=C(Nc1ccc2oc(-c3ccc4ccccc4c3)nc2c1)c1cc(Cl)ccc1Cl,i,1%,0%,5%,2%,0%
Cc1cc(C)cc(NC(=O)Cn2c(=O)oc3cc(S(=O)(=O)N4CCCC4)ccc32)c1,12%,-14%,16%,-9%,10%,-27%
COc1ccc2[nH]cc(CCNC(=O)Nc3cc(C)cc(C)c3)c2c1,2%,20µM*,3%,-2%,11%,3%
CN1CCc2c(n(Cc3ccc(C(=O)NO)cc3)c3ccccc23)C1,-8%,nt,nt,nt,nt,nt

# Assay outcomes (PubChem BioAssay)
